Laboratory results published in paper PMC4336329 (PLoS ONE, 2015).
In all, about 310,000 compounds went through this assay and about 14,000 (4.5%) showed an effect of 50% or more. The effect is printed as a negative number. The entries come from a sample that favours strong results as a whole.

target: human ether-à-go-go-related gene (hERG) potassium channel (human, UniProt Q12809); test: primary screen, population patch clamp on CHO cells stably expressing hERG; higher = less effect of the substance
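Also: peak tail current of the secondary pulse compared with the same well before compound.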

Sequence of human ether-à-go-go-related gene (hERG) potassium channel (Q12809 whole entry, looked up): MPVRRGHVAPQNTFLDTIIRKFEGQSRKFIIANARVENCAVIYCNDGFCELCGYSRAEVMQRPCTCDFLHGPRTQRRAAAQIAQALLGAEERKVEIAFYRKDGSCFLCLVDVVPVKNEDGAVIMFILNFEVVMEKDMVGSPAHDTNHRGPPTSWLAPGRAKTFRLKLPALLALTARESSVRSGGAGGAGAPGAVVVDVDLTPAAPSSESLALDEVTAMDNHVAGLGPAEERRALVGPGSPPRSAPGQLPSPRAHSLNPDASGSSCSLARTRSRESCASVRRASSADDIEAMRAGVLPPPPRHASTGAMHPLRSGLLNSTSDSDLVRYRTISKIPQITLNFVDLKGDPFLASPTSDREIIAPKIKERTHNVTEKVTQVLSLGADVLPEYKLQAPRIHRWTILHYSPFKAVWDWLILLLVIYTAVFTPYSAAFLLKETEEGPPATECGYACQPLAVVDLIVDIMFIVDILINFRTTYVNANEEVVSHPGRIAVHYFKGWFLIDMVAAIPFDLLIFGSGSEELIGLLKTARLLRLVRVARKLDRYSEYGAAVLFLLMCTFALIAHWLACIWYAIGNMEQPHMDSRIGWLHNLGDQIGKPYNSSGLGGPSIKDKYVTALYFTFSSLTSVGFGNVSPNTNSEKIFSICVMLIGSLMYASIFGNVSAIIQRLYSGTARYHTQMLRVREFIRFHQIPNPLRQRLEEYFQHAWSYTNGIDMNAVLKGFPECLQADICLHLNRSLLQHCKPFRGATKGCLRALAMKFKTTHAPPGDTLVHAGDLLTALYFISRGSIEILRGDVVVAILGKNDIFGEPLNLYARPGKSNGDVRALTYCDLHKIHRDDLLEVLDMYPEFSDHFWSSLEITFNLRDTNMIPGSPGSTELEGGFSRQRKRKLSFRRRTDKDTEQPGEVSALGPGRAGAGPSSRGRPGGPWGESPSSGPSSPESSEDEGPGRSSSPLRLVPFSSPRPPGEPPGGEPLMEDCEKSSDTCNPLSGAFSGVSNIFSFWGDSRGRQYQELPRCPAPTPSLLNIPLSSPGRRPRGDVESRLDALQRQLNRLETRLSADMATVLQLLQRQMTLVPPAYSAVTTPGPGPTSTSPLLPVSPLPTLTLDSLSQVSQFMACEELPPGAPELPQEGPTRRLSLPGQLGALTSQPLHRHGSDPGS

In order of falling “hERG current change (%, negative = inhibition) at 10uM” value:
1. FC(F)(F)c1cccc(NCc2n[nH]c(=S)n2C2CCCCC2)c1  41.2%
2. Cc1ccc(NC(=O)C(C)OC(=O)/C=C/c2ccccc2)cc1 (stereo not drawn)  23%
3. CC(C)CCn1c(=O)c2ccccc2n2c(=S)[nH]nc12  18.2%
4. N#Cc1c(-c2ccccc2)nc(-c2cccnc2)[nH]c1=O  17.6%
5. CCn1c(NN)nc2sc3c(c2c1=O)CCC3  17.5%
6. OCC(O)C1OC(Nc2ccc(Br)cc2)C(O)C1O (stereo not drawn)  16.7%
7. CCOC(=O)C(C)n1nc(-c2ccccc2)c2ccccc2c1=O (stereo not drawn)  15.9%
8. CCN1C(=O)/C(=C2/Sc3ccc(OC)cc3N2C)SC1=Nc1cccc(O)c1  15.6%
9. N#Cc1c(-c2ccccc2)nc(-c2ccccc2)[nH]c1=O  13.4%
10. O=c1ccnc(NCCc2ccccc2)[nH]1  12.7%
11. COc1ccc(NS(=O)(=O)c2cccc3nsnc23)cc1Cl  11.2%
12. CCOC(=O)CNC(=O)N1CCCC(C(=O)c2ccc3c(c2)OCO3)C1 (stereo not drawn)  11.1%
13. CCOc1ccc(S(=O)(=O)n2ccc(C)n2)cc1  10.9%
14. CCCCCCCCNC(=O)c1ccc(C)cc1  10.9%
15. O=S(=O)(NCc1ccc2c(c1)OCO2)c1cccc(S(=O)(=O)N2CCOCC2)c1  10.6%
16. O=C(NCc1ccccc1Cl)c1ccc2c(=O)n(CC3CCCO3)c(=S)[nH]c2c1 (stereo not drawn)  10.1%
17. O=C(CCCn1cnc([N+](=O)[O-])n1)Nc1cccc(O)c1  9.95%
18. Cn1nc(C(=O)NCc2cccc(Cl)c2)c2c1-c1ccccc1S(=O)(=O)C2  9.4%
19. CCN(CC)S(=O)(=O)c1ccc2oc(Nc3ccc(OC)cc3OC)nc2c1  9.24%
20. O=C(O)CCN1CCc2ccccc21  9.02%
21. COc1ccc(NS(=O)(=O)c2cccc(Cl)c2)cc1S(=O)(=O)N1CCCCC1  7.81%
22. CSc1ncccc1C(=O)N1CCCC(CCC(=O)NCc2ccccc2F)C1 (stereo not drawn)  6.52%
23. Cc1ccc(CNC(=O)c2ccc3c(=O)n(CCCN4CCCC4=O)c(=S)[nH]c3c2)cc1  6.41%
24. CCC1Oc2ccc(C)cc2N(CC(=O)NC2CCCCC2)C1=O (stereo not drawn)  5.8%
25. CCOC(=O)CSc1nnc(NC(=O)NC(C)C)s1  5.74%
26. O=c1c2ccccc2nc(CSc2ncnc3nc[nH]c23)n1-c1ccc(Cl)c(Cl)c1  5.27%
27. CCc1ccc(-c2nc(SCC(=O)NC3CCS(=O)(=O)C3)n[nH]2)cc1 (stereo not drawn)  4.84%
28. Cc1nc2nc[nH]n2c(=O)c1NS(C)(=O)=O  4.48%
29. C=CCNC1=C(Cl)C(=O)c2ccccc2C1=O  4.26%
30. CN(C)S(=O)(=O)c1cccc(NC(=O)Cn2cc(C(F)(F)F)cc(Cl)c2=O)c1  3.98%
31. O=C(COc1coc(CN2CCc3ccccc3C2)cc1=O)Nc1cccc([N+](=O)[O-])c1  2.89%
32. COc1cc(C)c(CNc2cccc(C)c2)cc1C  2.74%
33. CCCc1cc(Nc2ccccc2)n2ncnc2n1  2.69%
34. CCOC(=O)CCNC(=O)N1CCCC(C(=O)c2ccc3c(c2)OCO3)C1 (stereo not drawn)  2.31%
35. N#Cc1ccc2c(c1)nnn2-c1ccccc1  1.85%
36. CC(=O)Oc1c(C(=O)c2nnc(C)o2)c(=O)n(Cc2ccccc2)c2ccccc12  1.56%
37. COc1ccccc1N(CC(O)COc1c(C)cc(C)cc1C)S(=O)(=O)c1ccccc1 (stereo not drawn)  -0.161%
38. COc1ccc(NC(=O)CC(C)CC(=O)NCc2ccccc2)c(OC)c1 (stereo not drawn)  -0.642%
39. O=C(CCc1nnc2ccc(NCCCN3CCCC3=O)nn12)NCc1ccccc1Cl  -1.05%
40. COc1cccc(C(=O)/C=C/Nc2ccc(S(=O)(=O)Nc3nc(C)cc(C)n3)cc2)c1  -1.4%
41. CC(C)CCn1c(=O)c2ccccc2n2c(CN3CCCC3)nnc12  -2.3%
42. COc1ccc(C(=O)n2nc(-c3ccco3)nc2N)cc1  -2.65%
43. Cc1cc(=O)[nH]c(N2CCN(Cc3ccccc3)CC2)n1  -2.95%
44. Cc1cc(Cl)cc(C)c1OCCNCc1ccccc1.O=C(O)C(=O)O  -3.66%
45. c1cncc(-c2ccnc3ncnn23)c1  -4.79%
46. Cc1cc(C)c(C)c(OCCNCc2ccccc2)c1.O=C(O)C(=O)O  -5.47%
47. C=CCn1c(=O)c(C=Nc2cccnc2Cl)c(O)n(CCCC)c1=O  -5.65%
48. Cc1ccc(OCCNCc2ccccc2)c(C)c1.O=C(O)C(=O)O  -6.1%
49. CSc1ccc(S(=O)(=O)N2CCC(C(=O)NC3CC3)CC2)cc1  -7.17%
50. CN(C)c1cccc(C(=O)NCc2ccc(Cl)cc2)c1  -8.25%
51. O=C(NCc1ccccc1Cl)c1ccc2c(=O)n(CCCN3CCCC3=O)c(=S)[nH]c2c1  -8.83%
52. Cc1nn(-c2ccccc2)c2c1C(c1ccc(F)cc1F)C(C#N)=C(N)O2 (stereo not drawn)  -9.42%
53. CCOC(=O)Cn1cnc2c(C#N)c3n(c2c1=O)CCCCC3  -9.52%
54. Cc1ccc(CNC(=O)c2ccc3c(=O)n(CC4CCCO4)c(=S)[nH]c3c2)cc1 (stereo not drawn)  -9.6%
55. Cc1cc(C)c(CSc2ncc(-c3ccc([N+](=O)[O-])cc3)[nH]2)c(C)c1  -10.2%
56. CCCCNC(=O)CSc1nnc(NC(C)=O)s1  -10.6%
57. O=C(NC(c1ccccc1)C(Cl)(Cl)Cl)c1ccccc1 (stereo not drawn)  -11.3%
58. CC(C)CCn1c(=O)c2ccccc2n2c(CN3CCOCC3)nnc12  -11.9%
59. CCCCn1c(-c2ccco2)nc2ccccc2c1=O  -12.2%
60. CN(CC(=O)Nc1cccc(F)c1)CC(=O)N(C)CC(=O)Nc1ccccc1Br  -13.7%
61. NC(=O)CSc1ncc(-c2ccc([N+](=O)[O-])cc2)[nH]1  -14.6%
62. Cc1ccc(S(=O)(=O)N(C)Cc2cc3ccccc3[nH]c2=O)cc1  -15.7%
63. COCCCn1c(-c2ccco2)nc2ccccc2c1=O  -16%
64. Cc1ccc(S(=O)(=O)N2CCN(C)CC2)cc1C(=O)NC1CCCCC1  -19.5%
65. C=CCn1c(=O)c(C=Nc2c(OC)cccc2[N+](=O)[O-])c(O)n(CCCC)c1=O  -23.8%
66. CCCc1cc(Nc2cccc(OC)c2)n2ncnc2n1  -28.5%
67. O=C(c1ccc2c(c1)OCO2)C1CCCN(C(=O)Nc2ccc(F)cc2F)C1 (stereo not drawn)  -30%
68. Clc1cccc(Cl)c1OCCOCCNCc1ccccc1.O=C(O)C(=O)O  -31.2%
69. O=c1c2ccccc2nc(-c2ccccc2)n1CCCn1ccnc1  -31.9%
70. CC(C)CCn1c(=O)c2ccccc2n2c(CCl)nnc12  -32.8%
71. Cc1ccc(SCn2nnc3ccccc3c2=O)c(C)c1  -33.8%
72. CCc1ccc(N2CC(C(=O)Nc3ccc(C)c(S(=O)(=O)N4CCOCC4)c3)CC2=O)cc1 (stereo not drawn)  -34.6%
73. CN1CCC(N(C)C(=O)c2sc3cc(F)ccc3c2Cl)CC1  -47.9%
74. COc1ccc(-c2nc3ccccc3c(=O)n2CCCn2ccnc2)cc1  -49%
75. COc1ccc2c(c1)C=C([C@@H]1C[C@H]3CN(c4ccccc4)C(=O)[C@]34CCCN14)CO2  -49.2%
76. Cc1cc(Cl)cc(C)c1OCCOCCNCc1ccccc1.O=C(O)C(=O)O  -52.4%
77. O=c1c2ccccc2nc(-c2ccco2)n1CCCn1ccnc1  -53.9%
78. Cc1cc(C)c(C)c(OCCOCCNCc2ccccc2)c1.O=C(O)C(=O)O  -54.2%
79. C=CCn1c(=O)c(C=Nc2cccc([N+](=O)[O-])c2)c(O)n(CCCC)c1=O  -55%
80. Cc1ccc(-c2nc3ccccc3c(=O)n2CCCn2ccnc2)cc1  -57.7%
81. CCN(CC)CCn1c(=S)[nH]c2cc(C(=O)NCc3ccc(C)cc3)ccc2c1=O  -57.9%
82. CCOC(=O)CSc1ncc(-c2ccc([N+](=O)[O-])cc2)[nH]1  -61%
83. CCCc1cc(Nc2cccc(OCC)c2)n2ncnc2n1  -68%
84. N#Cc1c(-c2ccccc2)nc(-c2ccncc2)[nH]c1=O  -71.5%
85. CC(C)CCn1c(=O)c2ccccc2n2c(CN3C(=O)NC4(CCC(C)CC4)C3=O)nnc12 (stereo not drawn)  -72.1%
86. O=C(c1ccc2c(c1)OCO2)C1CCCN(Cc2cc(F)ccc2-n2cccn2)C1 (stereo not drawn)  -74.9%
87. CCN(CC)CCn1c(=S)[nH]c2cc(C(=O)NCc3ccccc3Cl)ccc2c1=O  -76.1%
88. Cc1ccc(-n2cccn2)c(CN2CCCC(C(=O)c3ccc4c(c3)OCO4)C2)c1 (stereo not drawn)  -77.2%
89. CC(C)CCn1c(=O)c2ccccc2n2c(CN(C)Cc3ccccc3)nnc12  -80.7%
90. CCCCNC(=O)Nc1nnc(SCC(=O)OCC)s1  -91.2%
